The nature of experiment [1]: NCI Yeast Anticancer Drug Screen. Data for the rad50 strain (AID 155).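 Further: 0% = growth of vehicle-only cultures of the same strain.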 The note with it: S. cerevisiae rad50 strain growth inhibition; at 50.0 µM; hits give high values. A digest of the protocol:
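A DNA repair-deficient yeast mutant serves as the test organism; compound-induced growth inhibition is calculated against vehicle-treated cells.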

Experiment [2] can be described thus: NCI Yeast Anticancer Drug Screen. Data for the mec2-1 strain (AID 157). The note with it: S. cerevisiae mec2-1 strain, at 50.0 µM, hits give high values. A digest of the protocol: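 Compounds were applied to mec2-1 yeast cells. Their growth was then compared with that of vehicle-treated cultures to give growth inhibition.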
The nature of experiment [3]: NCI Yeast Anticancer Drug Screen. Data for the sgs1 mgt1 strain (AID 161).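 Further: 0% = growth of cultures given vehicle only.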 To be noted: S. cerevisiae sgs1 mgt1 strain, at 50.0 µM, hits give high values. The essentials:
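Yeast cells carrying a defined DNA-repair defect were exposed to test compounds. Growth inhibition was measured relative to vehicle-treated controls.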

Experiment [4] in a line: NCI Yeast Anticancer Drug Screen. Data for the cln2 rad14 strain (AID 165).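 Further: 0% = growth equal to vehicle treated cultures.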 The note with it: S. cerevisiae cln2 rad14 strain, at 50.0 µM, hits give high values. A digest of the protocol:
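Strain: cln2 rad14 yeast, altered in cell cycle control and DNA damage repair. Read-out: growth inhibition vs vehicle.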

The nature of experiment [5]: NCI Yeast Anticancer Drug Screen. Data for the bub3 strain (AID 167). The note with it: S. cerevisiae bub3 mutant strain, at 50.0 µM, hits give high values. A digest of the protocol: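 Inhibition values come from growth of compound-treated mutant yeast normalised to vehicle-treated controls.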
A short description of experiment [6]: NCI Yeast Anticancer Drug Screen. Data for the mlh1 rad18 strain (AID 175). To be noted: S. cerevisiae mlh1 rad18 strain growth inhibition; at 50.0 µM; hits give high values. A digest of the protocol:
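A repair-deficient yeast strain is exposed to test compound, and growth is scored relative to vehicle-treated controls.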

Molecules are shown by their SMILES. This is part of a sample that, as a whole, favours compounds with a hit. Of some 79,000 tested, about 15% had one in any assay. Values without a mark were called inactive. The source made the active and inactive calls. No stated cut-off is given here; in the data, active means growth inhibition above about 70%; inactive means the rest.

As for `N#Cc1nnn2c1nc(N)c1c(Cl)cccc12`, the growth inhibition in experiment [1] is 0.75%; in experiment [2], -17.1%; in experiment [3] it was -4.6%; in experiment [4], -0.05%; in experiment [5] it was -11.8%; in experiment [6], -8.35%.

For the compound `COc1ccc2c(c1)OC(c1cccnc1)C(c1ccccc1)C2=O` (stereo not drawn), the growth inhibition in experiment [1] is -5.45%; in experiment [2], -27.9%; in experiment [3] it was 17.9%; in experiment [4], 15.4%; in experiment [5] it was 16.1%; in experiment [6] it was -0.05%.

For the compound `CCC(=O)N(C)[C@@H]1Oc2ccc(O)cc2[C@]1(C)c1cc(O)ccc1O`, the growth inhibition is 0.35% in experiment [1]; 2.25% in experiment [2]; 14.8% in experiment [3]; 19.9% in experiment [4]; 6.7% in experiment [5]; 9.95% in experiment [6].

With `CN(N)C(=O)Nc1cccc(Cl)c1`, the growth inhibition is 13.1% in experiment [1]; 8.55% in experiment [2]; 16.4% in experiment [3]; -5.25% in experiment [4]; 2.7% in experiment [5]; 17.3% in experiment [6].

Turning to `CC1C=C(Br)C(=O)C(n2cnc3c(=O)n(C)c(=O)n(C)c32)O1` (stereo not drawn), the growth inhibition in experiment [1] was 24.1%; in experiment [2], 13.5%; in experiment [3], 18.8%; in experiment [4] it was 8%; in experiment [5] it was 10.9%; in experiment [6] it was 34%.

In the case of `O=C(Nc1ccccc1)SC1CCCCC1`, the growth inhibition in experiment [1] was -4.6%; in experiment [2], 4.95%; in experiment [3], -8.7%; in experiment [4] it was -21.1%; in experiment [5], 3.8%; in experiment [6] it was -1.9%.

Take `O=C(CCCCc1ccccc1)NO`: the growth inhibition in experiment [1] was 25.4%; in experiment [2] it was 18.8%; in experiment [3], 14.4%; in experiment [4] it was 15.8%; in experiment [5], -5.5%; in experiment [6], 33.5%.

In the case of `Cc1ccc(N=C(C(=O)c2ccccc2)C(Nc2ccc(C)cc2)C(=O)c2ccccc2)cc1` (stereo not drawn), the growth inhibition was 23.8% in experiment [1]; 3.25% in experiment [2]; 17.8% in experiment [3]; 20.8% in experiment [4]; -3.7% in experiment [5]; 10.7% in experiment [6].

With `CC1(C)C=CC(=NO)C=C1`, the growth inhibition in experiment [1] is -4.65%; in experiment [2], 2.65%; in experiment [3], -5.95%; in experiment [4], 6.45%; in experiment [5], 8.4%; in experiment [6] it was 6.7%.

`CN1C(=O)c2ccccc2C(O)(c2ccccc2)C1(O)c1ccccc1` (stereo not drawn): the growth inhibition is -6.3% in experiment [1]; -20.9% in experiment [2]; -26.7% in experiment [3]; 12.2% in experiment [4]; -12.2% in experiment [5]; -38.9% in experiment [6].

Turning to `ClCC/C(=C(/Cl)c1ccccc1)c1ccccc1`, the growth inhibition was -0.65% in experiment [1]; 5.6% in experiment [2]; 6.65% in experiment [3]; 4.8% in experiment [4]; -14.3% in experiment [5]; 3.1% in experiment [6].

As for `CC1=C(c2ccccc2)C(c2ccccc2)c2ccccc21` (stereo not drawn), the growth inhibition in experiment [1] was 17.3%; in experiment [2], 26.7%; in experiment [3], 33.6%; in experiment [4] it was 51.4%; in experiment [5], 54.4%; in experiment [6] it was 85.6% (active).

As for `CCOC(=O)C(=O)O`, the growth inhibition in experiment [1] is 12.3%; in experiment [2], -9.3%; in experiment [3], -4.85%; in experiment [4] it was -7.8%; in experiment [5], -5.05%; in experiment [6], -5.7%.

For `O=c1ccc2cc3ccoc3c(OCCOCCOCCOCCOc3c4occc4cc4ccc(=O)oc34)c2o1`, the growth inhibition is 14.7% in experiment [1]; 17.4% in experiment [2]; 11.4% in experiment [3]; -17.2% in experiment [4]; 3.5% in experiment [5]; 26.8% in experiment [6].

`COc1ccc(S(=O)Cc2cc(OC)c(OC)c(OC)c2)cc1` (stereo not drawn): the growth inhibition in experiment [1] is -7.9%; in experiment [2] it was -19.9%; in experiment [3], -61.7%; in experiment [4], -19.8%; in experiment [5], -14.3%; in experiment [6], -23.7%.

As for `CC(=O)Nc1ccc(Cc2ccc3[nH]c(=O)cc(C)c3c2)cc1`, the growth inhibition is -16.3% in experiment [1]; 18.6% in experiment [2]; 15.8% in experiment [3]; 5.35% in experiment [4]; -30.1% in experiment [5]; 12.9% in experiment [6].

For `O=C(O)C(=O)Cc1ccccc1`, the growth inhibition in experiment [1] was 11.2%; in experiment [2] it was -14.2%; in experiment [3] it was -4.85%; in experiment [4], 19.9%; in experiment [5], 0.85%; in experiment [6] it was 14.9%.

On to `N#CC(C(=O)CCc1nc2ccccc2[nH]1)c1nc2ccccc2s1` (stereo not drawn), for which the growth inhibition in experiment [1] is 6.75%; in experiment [2], -3.5%; in experiment [3], -9.55%; in experiment [4], -17.8%; in experiment [5], 4.35%; in experiment [6], -0.6%.

For `COc1ccc(C(CCOS(=O)(=O)c2ccc(Br)cc2)(c2ccc(OC)cc2)c2ccc(OC)cc2)cc1`, the growth inhibition in experiment [1] is 0.9%; in experiment [2], 12.8%; in experiment [3], -13.1%; in experiment [4], -23.6%; in experiment [5], 0%; in experiment [6] it was 15.6%.

`CCOC(=O)c1c(N)[nH]c(SSc2[nH]c(N)c(C(=O)OCC)c2C(=O)OCC)c1C(=O)OCC`: the growth inhibition in experiment [1] was 25.6%; in experiment [2] it was 3.85%; in experiment [3], 30.3%; in experiment [4], 13.7%; in experiment [5] it was 17.8%; in experiment [6] it was 20.3%.

With `CC1(C)CNC(C)(C)CN1`, the growth inhibition in experiment [1] is -4.45%; in experiment [2] it was -11.8%; in experiment [3] it was 4.35%; in experiment [4], 1.1%; in experiment [5] it was 17.5%; in experiment [6] it was -18%.

`Brc1cccc2ccccc12`: the growth inhibition in experiment [1] was 23.6%; in experiment [2] it was -13.9%; in experiment [3] it was 0.7%; in experiment [4], -38%; in experiment [5], -12.3%; in experiment [6], 6.85%.

For the compound `Nc1ccc(Nc2cc(=O)[nH]c(=O)[nH]2)cc1Cl`, the growth inhibition was 5.8% in experiment [1]; 6.6% in experiment [2]; 14.1% in experiment [3]; 6.2% in experiment [4]; -3.2% in experiment [5]; -20.8% in experiment [6].

On to `Cc1ccc(NC(=O)Oc2ccc(Br)cc2Br)c(Cl)c1`, for which the growth inhibition is 21.1% in experiment [1]; 17.9% in experiment [2]; 16.7% in experiment [3]; -0.25% in experiment [4]; -6.3% in experiment [5]; 41.6% in experiment [6].

Consider `CCCCOC(=O)/C=C\C(=O)NC(=O)NC(C)(C)C`, for which the growth inhibition was -7.55% in experiment [1]; 1.2% in experiment [2]; -4.3% in experiment [3]; -33.1% in experiment [4]; 5.05% in experiment [5]; 3.15% in experiment [6].

Regarding `C=C(C(=O)O)C1CC[C@@]2(C)CC(O)CC(=C)C2C1` (stereo partly drawn), the growth inhibition was 16.4% in experiment [1]; -0.95% in experiment [2]; -8.1% in experiment [3]; 5.3% in experiment [4]; -2.9% in experiment [5]; 14.7% in experiment [6].

As to `O=C(Nc1c[nH]c(=O)[nH]c1=O)Oc1ccccc1`, the growth inhibition in experiment [1] was -5.65%; in experiment [2], -6.7%; in experiment [3], -4.8%; in experiment [4], -1%; in experiment [5], -50%; in experiment [6], 5.05%.

As to `Nc1ncnc(N)c1NC(=O)c1cccc(F)c1`, the growth inhibition in experiment [1] was 0.15%; in experiment [2], -1.3%; in experiment [3] it was -3.7%; in experiment [4] it was -39.2%; in experiment [5], -8.35%; in experiment [6] it was 1.5%.

As for `O=C(Nc1ccn(C2CCC(CO)O2)c(=O)n1)c1ccccc1` (stereo not drawn), the growth inhibition in experiment [1] was 35.8%; in experiment [2], -3.05%; in experiment [3] it was -16.7%; in experiment [4] it was -23.8%; in experiment [5], 4.25%; in experiment [6], -7.55%.

Turning to `CC(=O)NC(NC(C)=O)c1ccccc1`, the growth inhibition in experiment [1] was -16.6%; in experiment [2], -8.5%; in experiment [3], -5.45%; in experiment [4] it was -8.55%; in experiment [5], -26.4%; in experiment [6], -20.5%.

With `Cc1ccc(S(=O)(=O)C2c3nc4ccccc4cc3-c3nc4ccccc4nc32)cc1` (stereo not drawn), the growth inhibition in experiment [1] was -10.8%; in experiment [2], -13.2%; in experiment [3], -17.8%; in experiment [4], -81.8%; in experiment [5], 7.95%; in experiment [6] it was -14.9%.

Consider `CCCCOC(=O)c1ccc(NC(=O)CCC(C)Cl)cc1` (stereo not drawn), for which the growth inhibition was -15.7% in experiment [1]; 13.2% in experiment [2]; -2.1% in experiment [3]; -22.2% in experiment [4]; 16.8% in experiment [5]; 6.6% in experiment [6].

As to `CCCOc1cc2c(cc1C(C)(C)c1ccccc1)OCO2`, the growth inhibition was -16.9% in experiment [1]; -18.6% in experiment [2]; -12.7% in experiment [3]; -27.9% in experiment [4]; -3.5% in experiment [5]; -15.4% in experiment [6].

Consider `Cn1ncc2c(=S)[nH]c(=S)[nH]c21`, for which the growth inhibition is 19.4% in experiment [1]; -9.25% in experiment [2]; 2.5% in experiment [3]; 7.85% in experiment [4]; 2.3% in experiment [5]; 1.85% in experiment [6].

On to `CCC(C)(C)N`, for which the growth inhibition is 0.3% in experiment [1]; 2.7% in experiment [2]; 4.25% in experiment [3]; -73.2% in experiment [4]; 9.15% in experiment [5]; -20.2% in experiment [6].

For the compound `CCCC(CCC)=C1C(=O)N=C(N)NC1=O`, the growth inhibition in experiment [1] was -6.45%; in experiment [2], 4.9%; in experiment [3], -2.7%; in experiment [4], -9.05%; in experiment [5] it was -7.35%; in experiment [6] it was -16%.

As to `CCCCCCCCCCCCCCCCS(=O)(=O)N/N=C/c1ccccc1O`, the growth inhibition in experiment [1] is 25.9%; in experiment [2], 26.2%; in experiment [3], 30.2%; in experiment [4], 18.2%; in experiment [5], 6.2%; in experiment [6] it was 20.2%.

On to `O=C1CN(/N=C/c2ccc(-c3ccc(F)cc3)o2)C(=O)N1`, for which the growth inhibition in experiment [1] was 10.4%; in experiment [2], -0.15%; in experiment [3], -20.9%; in experiment [4] it was -26.6%; in experiment [5] it was 5.05%; in experiment [6] it was -3.45%.

Values taken from PubChem BioAssay (NCI).
